MARV entry inh: blocks Marburg virus binding or cell entry. Marburg virus pseudotype entry/binding inhibition, cell-based. Potency, µM (doses to about 49.2 µM), hits mostly inhibitors. actives 6.5% (n = 18,000). AID 720532
LASV entry inh: blocks Lassa virus binding or cell entry | Lassa virus pseudotyped entry inhibition, cell-based qHTS | Potency, µM (highest dose often 49.2 µM), actives largely listed as inhibitors | actives 4.1% (n = 18,000) | AID 720533
Of the large screens only hits and unclear results are named; the others gave an inactive call; ! = not active in a repeat. Hits are enriched below; roughly 7.1% of the tested compounds scored in any of these assays. The call rests on the fitted dose curve; tested in HEK293 cells.

COc1ccccc1N1CCN(CCCCN2C(=O)CCC2=O)CC1	none
O=c1oc2ccccc2c(O)c1C(CC(O)c1ccc(-c2ccc(Br)cc2)cc1)c1ccccc1 (centres undefined)	none
COC(=O)N[C@@H](CCc1ccccc1)/C(C(=O)OC)=C(\C)NCc1ccccc1	none
C[C@H]1C[C@@H](C)O[C@@]2(C1)C(=O)N(Cc1ccc(F)cc1)c1ccccc12	none
CN1[C@@H]2CC[C@H]1CC(OC(=O)C(O)c1ccccc1)C2 (some centres undefined)	none
CCCN(CCC)C[C@@H]1CCCCN1CCNC(=O)N1c2ccccc2C(=O)Nc2cccnc21	none
[Cl-].[Cl-].[Hg+2]	MARV entry inh 2.8µM, LASV entry inh 3.2µM
Clc1ccccc1C(c1ccccc1)(c1ccccc1)n1ccnc1	MARV entry inh 11µM, LASV entry inh 13µM
Cc1cc(C(C)(C)CC(C)(C)C)ccc1OCCOCC[N+](C)(C)Cc1ccccc1	MARV entry inh 11µM, LASV entry inh inconclusive
CC(C)CON=C1C[C@@H](O)[C@@H](O)[C@@H]2[C@H]3C(=O)N(Cc4ccc5c(c4)OCO5)C(=O)[C@@H]3CC[C@@H]12	none
COC1=CC(=O)C(O)=C/C1=C\C=C\c1ccccc1	MARV entry inh 16µM
C#CCCCON=C1C[C@@H](O)[C@H](O)[C@H]2[C@@H]3C(=O)N(C[C@@H]4CCCO4)C(=O)[C@@H]3CC[C@@H]12	none
C[C@H]1COc2cc(N3CCCC3)ccc2S(=O)(=O)N1	none
CCCCCC1=CC2=C(C(=O)OC)C(c3ccccc3)NC(=O)N2CC1 (centres undefined)	none
CCCCCCCCOC(=O)c1ccccc1C(=O)OCCCCCCCC	none
COCC(=O)Nc1cc(C(=O)N2CCc3sccc3C2)c2c(c1)nc(-c1ccncc1)n2C	none
COC(=O)[C@H](NC(=O)c1cc(-c2ccccc2)nc2ccccc12)c1ccccc1	LASV entry inh inconclusive
Cc1ccc(CC(Cc2nc3ccccc3[nH]2)c2nc3ccccc3[nH]2)cc1 (centres undefined)	none
C[C@@]12CCC[C@H]1C1CC[C@H]3C[C@H](O)CC[C@]3(C)C1CC2 (some centres undefined)	none
Cc1ccc(C(C)C)c(O)c1	none
CC(C)=CCCC1(C)C=Cc2c(O)c3c(c(CC=C(C)C)c2O1)OC12C(=CCCC1C(C)(C)O[C@@]2(C/C=C(\C)C(=O)O)C(=O)O)C3=O (some centres undefined)	none
Nc1ncnc2c1nc(Br)n2C1OC(CO)C(O)C1O (centres undefined)	LASV entry inh inconclusive
Nc1ccn([C@@H]2O[C@H](CO)[C@@H](OP(=O)(O)O)[C@H]2O)c(=O)n1	none
COc1c(C=O)c(O)cc2c1C(=O)c1ccccc1C2=O	none
CCN(CC)CCOc1ccc(/C(=C(\Cl)c2ccccc2)c2ccccc2)cc1	LASV entry inh 14µM! (no result: MARV entry inh)
CC1(C)CC(C(=O)N2CCOc3ccc(CN4CCN(Cc5ccccn5)CC4)cc3C2)CCO1 (centres undefined)	none
COCCNc1cc(-c2ccccc2CN(C)C)ncn1	none
C#CCn1c(=O)c2c(nc(/C=C/c3cccc(OC)c3)n2C)n(CCCO)c1=O	none
CCCCCCCCOc1ccc(C(=O)c2ccccc2)c(O)c1	none
COc1ccc([C@]23Cc4ccccc4[C@H](O2)c2c(cc(-c4ccccc4)oc2=O)O3)cc1	none
COC(=O)c1c(OCc2ccccc2)cc(=O)n2c1CCN(Cc1cccc(C)n1)CC2	none
CC(=O)Nc1cccc(C#Cc2cncnc2Nc2ccc(OCc3cccc(F)c3)c(Cl)c2)c1	MARV entry inh 13µM (no result: LASV entry inh)
CC(C)n1nc(-c2cc3cc(O)ccc3[nH]2)c2c(N)ncnc21	MARV entry inh 3.55µM, LASV entry inh 3.98µM
CCOC(=O)[C@@H](C)N1[C@H](C)[C@H](c2ccccc2)Oc2cc(Br)ccc2S1(=O)=O	MARV entry inh inconclusive, LASV entry inh 14µM
O=c1oc2ccccc2c(O)c1Cc1c(O)c2ccccc2oc1=O	LASV entry inh 7.94µM!
COC(=O)Nc1nc2ccc(Oc3ccc(NC(=O)Nc4cc(C(F)(F)F)ccc4F)cc3)cc2s1	MARV entry inh inconclusive
CC(C)=CCCC1(C)C=Cc2c(O)c3c(c(CC=C(C)C)c2O1)OC12C(=CC4CC1C(C)(C)OC2(C/C=C(/C)C(=O)O)C4=O)C3=O (centres undefined)	MARV entry inh 2.82µM, LASV entry inh 5.01µM
Cc1nnc(-c2ccc(C)c(-c3ccc(C(=O)NCc4ccc(Cl)cc4)cc3)c2)o1	MARV entry inh 2.8µM (no result: LASV entry inh)
O=C(c1ccc(Cn2cnnn2)cc1)N1CCOc2ccc(C(O)C3CCCCC3)cc2C1 (centres undefined)	LASV entry inh inconclusive
C[C@H]1[C@H]2CC[C@H]3[C@@H]4CC=C5C[C@@H](N(C)C)CC[C@]5(C)[C@H]4CC[C@]23CN1C	MARV entry inh 3.2µM
CCCCC(C=O)NC(=O)C(CC(C)C)NC(=O)OCc1ccccc1 (centres undefined)	MARV entry inh inconclusive
CC(=O)N[C@@H](CC(C)C)C(=O)N[C@@H](CC(C)C)C(=O)N[C@H](C=O)CCCN=C(N)N	MARV entry inh 0.112µM
COC(=O)CC=C[C@@H](C)[C@H](O)c1ccccc1Br	none
CCN(CC)C(=S)SSC(=S)N(CC)CC	MARV entry inh 20µM, LASV entry inh 39.8µM!
CC(O)[C@H]1CC[C@H]2[C@@H]3CC[C@@H]4C[C@@H](O)CC[C@]4(C)[C@H]3CC[C@]12C (some centres undefined)	none
CCCCN1CC(COCc2ccccc2)Oc2cccc(Oc3ccccc3)c2S1(=O)=O (centres undefined)	LASV entry inh 4µM
CC[C@]1(c2ncc[nH]2)Cc2ccccc2O1	none
COC(=O)c1cc(CNC(=O)c2ccc3ncccc3c2)cc(NC(=O)c2ccccc2Cl)c1	none
CCCCC(=O)N(Cc1ccc(-c2ccccc2-c2nn[nH]n2)cc1)[C@@H](C(=O)O)C(C)C	none
OCCN1CCN(CCCN2c3ccccc3C=Cc3ccccc32)CC1	MARV entry inh 11µM, LASV entry inh 25µM!
C[C@]12CC[C@H]3[C@@H](CCC4=CC(=O)CC[C@@]43C)[C@@H]1CC[C@H]2O	none
O=C(Nc1cccc(C(=O)Nc2ccc(S(=O)(=O)O)c3cc(S(=O)(=O)O)cc(S(=O)(=O)O)c23)c1)Nc1cccc(C(=O)Nc2ccc(S(=O)(=O)O)c3cc(S(=O)(=O)O)cc(S(=O)(=O)O)c23)c1	MARV entry inh 31.6µM!
NC(=NCCc1ccc(I)cc1)SCCCc1cnc[nH]1	MARV entry inh 22.4µM

Compound activity deposited in PubChem BioAssay by National Center for Advancing Translational Sciences (NCATS).
